Source: PubChem BioAssay
Many of the other results were omitted from the sample, so hits are more common in it than they were.
Chlamy TAG = inducers of triacylglycerol accumulation in Chlamydomonas reinhardtii algae. actives 0.84% (n = 44,000). AID 1159537. calls only at 10 µM (by protocol). Chlamydomonas reinhardtii TAG, Nile Red fluorescence, 72 h; call rule not given here;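 also: hits raise Nile Red signal meaning more stored TAG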
An asterisk follows results filed as active; i = inactive; + = active, no number.

SMILES	Chlamy TAG
c1coc(CN2CCN(C3CCCCC3)CC2)c1	+
Cc1ccc2c(Cl)c(C(=O)Nc3nnc(C)s3)sc2c1	i
COc1ccc(CNCc2ccc(C)cc2C)cc1	i
COc1ccc(OCC(=O)Nc2cccc(O)c2)cc1	i
O=C(NC1C2CC3CC(C2)CC1C3)c1cccs1 (stereo not drawn)	i
O=[N+]([O-])c1cccc(CN2CCN(C3CC4CCC3C4)CC2)c1 (stereo not drawn)	i
CN1CCN(CCCOc2ccc(Cl)cc2C(C)(C)C)CC1	i
C=CCNC(=O)C(C)N(c1ccc(OCC)cc1)S(C)(=O)=O (stereo not drawn)	+
OCCN1CCN(C2C3CC4CC(C3)CC2C4)CC1 (stereo not drawn)	+
O=C(Nc1ccccc1)Nc1cccc(NC(=O)Nc2ccccc2)c1	i
Clc1ccc(OCCCN2CCOCC2)c(Br)c1	+
CC(=O)Nc1ccc(OCC(=O)Nc2cc(Cl)cc(Cl)c2)cc1	+
COc1cc(NC(=O)COc2ccc(C)cc2Br)c(OC)cc1Cl	i
CC(C)(Oc1ccc(Cl)cc1)C(=O)Nc1ccccc1Br	i
O=C(NC1CCN(Cc2ccccc2)CC1)c1sc2ccccc2c1Cl	i
O=C(Nc1ccc2oc(-c3ccncc3)nc2c1)c1ccccc1	i
O=[N+]([O-])c1ccccc1-c1ccc(CN2CCCCCC2)o1	i
NC(=O)C1CCN(CC2CC=CCC2)CC1 (stereo not drawn)	i
CCC1CCCCN1C(=O)c1ccc(Cl)cc1[N+](=O)[O-] (stereo not drawn)	+
O=[N+]([O-])c1ccc(C(O)CN2CCN(Cc3ccccc3)CC2)cc1 (stereo not drawn)	+
Cc1ccc(NC(=O)C(=O)NCCN2CCN(C(=O)c3ccc(Cl)cc3Cl)CC2)cc1C	i
Cc1ccc(OCC(=O)Nc2cccc([N+](=O)[O-])c2C)c(Br)c1	i
COc1ccc(C(=O)N2CCN(C(=O)c3cccc(Cl)c3)CC2)cc1OC	i
Cc1ccc(S(=O)(=O)N(CC(=O)NC(C)C)c2ccc(F)cc2)cc1	i
COc1ccc(S(=O)(=O)N(CC(=O)NC(C)C)c2cc(C)cc(C)c2)cc1OC	+
SMILES	Chlamy TAG
COc1ccc(NC(=O)Nc2ccc(F)cc2)cc1	i
Cc1ccc(C(=O)c2ccc(N3CCN(C(=O)c4cccs4)CC3)c(F)c2)cc1C	i
C=CCn1c(SCC(=O)NCCc2ccccc2)nnc1-c1ccc(Cl)cc1Cl	+
CN1CCC(N(C)Cc2ccc(Cl)c(Cl)c2)CC1	i
O=C(NC1CCC(NC(=O)C(Cl)Cl)CC1)C(Cl)Cl (stereo not drawn)	i
Cc1cc(=O)[nH]c(SCC(=O)Nc2cccc(Cl)c2C)n1	i
CC(C)c1ccc(CN2CCC(O)CC2)cc1	i
Cc1ccc(NC(=O)Cc2nc3ccccc3n2CCC#N)cc1	i
COc1cc(CN2CCN(C/C=C/c3ccccc3)CC2)cc(OC)c1OC	i
O=C(C1CCN(CC2CCCCC2)CC1)N1CCN(c2ccccc2)CC1	i
Cc1cccc(C(=O)Nc2ccc(C)cc2NC(=O)c2cccc(C)c2)c1	i
Cc1noc(C)c1-c1cccc([N+](=O)[O-])c1	i
CN1C(=O)c2ccc(NCCN3C(=O)c4ccccc4C3=O)cc2C1=O	i
O=[N+]([O-])c1ccc(OCCNCc2ccco2)cc1	i
CCN1CCN(C/C=C/c2ccccc2)CC1	i
Clc1ccc(OCCOCCN2CCOCC2)cc1Cl	i
Cc1ccccc1-c1nc2c3c4c(sc3ncn2n1)C(C)(C)NC(C)(C)C4	i
Nc1nonc1-c1nnnn1CC(=O)N1CCOCC1	i
COc1ccccc1N1CCN(C2CCN(Cc3c[nH]c4ccccc34)CC2)CC1	i
Fc1ccccc1N1CCN(C2Cc3ccccc3C2)CC1	i
NC(=O)c1conc1-c1ccc(Cl)cc1Cl	i
COc1ccc(CN2CCCCCC2)cc1OC	i
Cc1cc(Br)ccc1OCCOCCN1CCOCC1	+
O=[N+]([O-])c1ccc(CN2CCN(Cc3cc(Br)ccc3O)CC2)cc1	+
O=C(CSc1nnnn1-c1ccc(Cl)cc1)Nc1ccc(Cl)cc1Cl	i
SMILES	Chlamy TAG
COc1ccc(Cl)cc1S(=O)(=O)NCc1cccnc1	i
CCCS(=O)(=O)N1CCN(C(=O)CC(C)C)CC1	i
O=[N+]([O-])c1ccc(OCCCCN2CCCCC2)cc1	i
Cc1cc(C)c(C)c(OCCCCN2CCOCC2)c1	+
CN(c1ccc(C(=O)NC2CCCCCC2)cc1)S(=O)(=O)c1ccccc1	+
Cc1ccc([N+](=O)[O-])cc1-c1ccc(C=O)o1	i
CC(=O)Nc1ccc(NC(=O)C2CC(=O)N(c3ccc(F)cc3)C2)cc1 (stereo not drawn)	i
OC1(C#CCN2CCOCC2)CCCCC1	i
CC1(C)CC(=O)C2=C(C1)Nc1ccccc1NC2c1cccc(O)c1 (stereo not drawn)	i
COc1cccc(OC)c1C(=O)N1CCC(C(=O)O)CC1	i
